Measurements from paper PMC12820563, “FoxP3 forms a head-to-head dimer in vivo and stabilizes its multimerization on adjacent microsatellites”.
The full ranking holds about 16,000 sequences; the median of “rpm ratio (pull-down/input)” is about 0.5, and the highest 2% start at about 5.5. This is one part of a sample in which the highest values are shown more often than they occur.

Target: T1, MBP-FoxP3dN (Mus musculus, UniProt Q99JB6 188-423)
T1 sequence: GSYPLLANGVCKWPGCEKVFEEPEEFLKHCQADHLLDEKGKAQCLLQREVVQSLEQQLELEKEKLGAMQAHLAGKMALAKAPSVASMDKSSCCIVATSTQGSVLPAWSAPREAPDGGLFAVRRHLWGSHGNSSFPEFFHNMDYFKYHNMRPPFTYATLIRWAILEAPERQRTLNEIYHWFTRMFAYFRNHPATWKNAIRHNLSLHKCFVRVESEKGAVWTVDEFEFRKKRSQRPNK
Assay: PD-seq (MBP pull-down with sequencing); 20 mM Tris-HCl pH 7.5, 100 mM NaCl, 1.5 mM MgCl2, 0.4 uM protein, 0.1 uM dsDNA library, 30 min, room temperature, amylose pull-down; high values mean tight binding
Conditions: protein: recombinant; tags: His6-MBP; chain copies: 2; dsDNA, one strand shown
In short: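 Binding is given as reads-per-million enrichment, pull-down over input, with replicates pooled. The bait was an N-terminus-lacking mouse FoxP3 or FoxP1 fragment with a His6-MBP tag, expressed in E. coli and used at 0.4 µM with 0.1 µM Klenow-filled degenerate double-stranded DNA library for 30 min at room temperature in Tris pH 7.5 buffer with NaCl and MgCl2. Amylose resin pull-down with three washes was followed by proteinase K release, PCR barcoding and Illumina sequencing.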

| Sequence | binding signal |
| --- | --- |
| GATGATTGTTCTCCCAGCTGATGAATTTGCATCTTCGAGTAAACAAATTTTCCTAATCTTTCTGTTCAAGCGCCATCTAC | 7.16 RPM ratio (pull-down/input) |
| GATGATTGTTCTCCCAGCTGATGAATTTTTATTCTCGAGTAAACAAATTTTCCTAATCTTTCTGTTCAAGCGCCATCTAC | 0.391 RPM ratio (pull-down/input) |
| GATGATTGTTCTCCCAGCTGATGAATTTGTTCTTTCGAGTAAACAAATTTTCCTAATCTTTCTGTTCAAGCGCCATCTAC | 2.28 RPM ratio (pull-down/input) |
| GATGATTGTTCTCCCAGCTGATGAATTCGCATGATCGAGTAAACAAATTTTCCTAATCTTTCTGTTCAAGCGCCATCTAC | 0.877 RPM ratio (pull-down/input) |
| GATGATTGTTCTCCCAGCTGATGAATTACTCATCTCGAGTAAACAAATTTTCCTAATCTTTCTGTTCAAGCGCCATCTAC | 0.431 RPM ratio (pull-down/input) |
| GATGATTGTTCTCCCAGCTGATGAATTATGTTTCTCGAGTAAACAAATTTTCCTAATCTTTCTGTTCAAGCGCCATCTAC | 4.18 RPM ratio (pull-down/input) |
| GATGATTGTTCTCCCAGCTGATGAATTAAATCTCTCGAGTAAACAAATTTTCCTAATCTTTCTGTTCAAGCGCCATCTAC | 0.29 RPM ratio (pull-down/input) |
| GATGATTGTTCTCCCAGCTGATGAATTATTAGGTTCGAGTAAACAAATTTTCCTAATCTTTCTGTTCAAGCGCCATCTAC | 0.47 RPM ratio (pull-down/input) |
| GATGATTGTTCTCCCAGCTGATGAATTTTGCAATTCGAGTAAACAAATTTTCCTAATCTTTCTGTTCAAGCGCCATCTAC | 5.75 RPM ratio (pull-down/input) |
| GATGATTGTTCTCCCAGCTGATGAATTTGATTGATCGAGTAAACAAATTTTCCTAATCTTTCTGTTCAAGCGCCATCTAC | 2.23 RPM ratio (pull-down/input) |
| GATGATTGTTCTCCCAGCTGATGAATTTCTGCATTCGAGTAAACAAATTTTCCTAATCTTTCTGTTCAAGCGCCATCTAC | 6.35 RPM ratio (pull-down/input) |
| GATGATTGTTCTCCCAGCTGATGAATTAAGTGAATCGAGTAAACAAATTTTCCTAATCTTTCTGTTCAAGCGCCATCTAC | 0.328 RPM ratio (pull-down/input) |
| GATGATTGTTCTCCCAGCTGATGAATTGTGACAGTCGAGTAAACAAATTTTCCTAATCTTTCTGTTCAAGCGCCATCTAC | 0.817 RPM ratio (pull-down/input) |
| GATGATTGTTCTCCCAGCTGATGAATTGCATCTTTCGAGTAAACAAATTTTCCTAATCTTTCTGTTCAAGCGCCATCTAC | 5.4 RPM ratio (pull-down/input) |
| GATGATTGTTCTCCCAGCTGATGAATTTCTGCAATCGAGTAAACAAATTTTCCTAATCTTTCTGTTCAAGCGCCATCTAC | 3.01 RPM ratio (pull-down/input) |
| GATGATTGTTCTCCCAGCTGATGAATTCGTGGTTTCGAGTAAACAAATTTTCCTAATCTTTCTGTTCAAGCGCCATCTAC | 1.35 RPM ratio (pull-down/input) |
| GATGATTGTTCTCCCAGCTGATGAATTAATCTATTCGAGTAAACAAATTTTCCTAATCTTTCTGTTCAAGCGCCATCTAC | 0.398 RPM ratio (pull-down/input) |
| GATGATTGTTCTCCCAGCTGATGAATTTTATTTATCGAGTAAACAAATTTTCCTAATCTTTCTGTTCAAGCGCCATCTAC | 6.95 RPM ratio (pull-down/input) |
| GATGATTGTTCTCCCAGCTGATGAATTTGGCCATTCGAGTAAACAAATTTTCCTAATCTTTCTGTTCAAGCGCCATCTAC | 4.06 RPM ratio (pull-down/input) |
| GATGATTGTTCTCCCAGCTGATGAATTTCCGGTATCGAGTAAACAAATTTTCCTAATCTTTCTGTTCAAGCGCCATCTAC | 0.44 RPM ratio (pull-down/input) |
| GATGATTGTTCTCCCAGCTGATGAATTTATGGAGTCGAGTAAACAAATTTTCCTAATCTTTCTGTTCAAGCGCCATCTAC | 0.454 RPM ratio (pull-down/input) |
| GATGATTGTTCTCCCAGCTGATGAATTCTGCGCCTCGAGTAAACAAATTTTCCTAATCTTTCTGTTCAAGCGCCATCTAC | 2.3 RPM ratio (pull-down/input) |

| Sequence | binding signal |
| --- | --- |
| GATGATTGTTCTCCCAGCTGATGAATTTGTTGTCTCGAGTAAACAAATTTTCCTAATCTTTCTGTTCAAGCGCCATCTAC | 7.77 RPM ratio (pull-down/input) |
| GATGATTGTTCTCCCAGCTGATGAATTCAGCCACTCGAGTAAACAAATTTTCCTAATCTTTCTGTTCAAGCGCCATCTAC | 5.07 RPM ratio (pull-down/input) |
| GATGATTGTTCTCCCAGCTGATGAATTTCTTTTGTCGAGTAAACAAATTTTCCTAATCTTTCTGTTCAAGCGCCATCTAC | 1.65 RPM ratio (pull-down/input) |
| GATGATTGTTCTCCCAGCTGATGAATTTCTTGTGTCGAGTAAACAAATTTTCCTAATCTTTCTGTTCAAGCGCCATCTAC | 1.59 RPM ratio (pull-down/input) |
| GATGATTGTTCTCCCAGCTGATGAATTTAGCAGCTCGAGTAAACAAATTTTCCTAATCTTTCTGTTCAAGCGCCATCTAC | 1.72 RPM ratio (pull-down/input) |
| GATGATTGTTCTCCCAGCTGATGAATTGCGTATTTCGAGTAAACAAATTTTCCTAATCTTTCTGTTCAAGCGCCATCTAC | 3.53 RPM ratio (pull-down/input) |
| GATGATTGTTCTCCCAGCTGATGAATTACCGTTATCGAGTAAACAAATTTTCCTAATCTTTCTGTTCAAGCGCCATCTAC | 0.764 RPM ratio (pull-down/input) |
| GATGATTGTTCTCCCAGCTGATGAATTCGTGCAATCGAGTAAACAAATTTTCCTAATCTTTCTGTTCAAGCGCCATCTAC | 3.15 RPM ratio (pull-down/input) |
| GATGATTGTTCTCCCAGCTGATGAATTGGGGACGTCGAGTAAACAAATTTTCCTAATCTTTCTGTTCAAGCGCCATCTAC | 0.307 RPM ratio (pull-down/input) |
| GATGATTGTTCTCCCAGCTGATGAATTACTGCATTCGAGTAAACAAATTTTCCTAATCTTTCTGTTCAAGCGCCATCTAC | 6.01 RPM ratio (pull-down/input) |
| GATGATTGTTCTCCCAGCTGATGAATTCTAAAGCTCGAGTAAACAAATTTTCCTAATCTTTCTGTTCAAGCGCCATCTAC | 0.248 RPM ratio (pull-down/input) |
| GATGATTGTTCTCCCAGCTGATGAATTCACGCTTTCGAGTAAACAAATTTTCCTAATCTTTCTGTTCAAGCGCCATCTAC | 1.11 RPM ratio (pull-down/input) |
| GATGATTGTTCTCCCAGCTGATGAATTCTTAAACTCGAGTAAACAAATTTTCCTAATCTTTCTGTTCAAGCGCCATCTAC | 0.267 RPM ratio (pull-down/input) |
| GATGATTGTTCTCCCAGCTGATGAATTGGCATCTTCGAGTAAACAAATTTTCCTAATCTTTCTGTTCAAGCGCCATCTAC | 4.07 RPM ratio (pull-down/input) |
| GATGATTGTTCTCCCAGCTGATGAATTTGTATGGTCGAGTAAACAAATTTTCCTAATCTTTCTGTTCAAGCGCCATCTAC | 6.04 RPM ratio (pull-down/input) |
| GATGATTGTTCTCCCAGCTGATGAATTTTTGTATTCGAGTAAACAAATTTTCCTAATCTTTCTGTTCAAGCGCCATCTAC | 2.57 RPM ratio (pull-down/input) |
| GATGATTGTTCTCCCAGCTGATGAATTTTTCAGTTCGAGTAAACAAATTTTCCTAATCTTTCTGTTCAAGCGCCATCTAC | 0.248 RPM ratio (pull-down/input) |
| GATGATTGTTCTCCCAGCTGATGAATTTTGTTTATCGAGTAAACAAATTTTCCTAATCTTTCTGTTCAAGCGCCATCTAC | 7.19 RPM ratio (pull-down/input) |
| GATGATTGTTCTCCCAGCTGATGAATTATGAGAGTCGAGTAAACAAATTTTCCTAATCTTTCTGTTCAAGCGCCATCTAC | 0.397 RPM ratio (pull-down/input) |
| GATGATTGTTCTCCCAGCTGATGAATTATTCGCCTCGAGTAAACAAATTTTCCTAATCTTTCTGTTCAAGCGCCATCTAC | 0.568 RPM ratio (pull-down/input) |
| GATGATTGTTCTCCCAGCTGATGAATTGTTGTTATCGAGTAAACAAATTTTCCTAATCTTTCTGTTCAAGCGCCATCTAC | 6.7 RPM ratio (pull-down/input) |
